Laboratory results: PubChem BioAssay AID651548 (Broad Institute, 2012)
Among all 57,000 compounds or so, about 200 (0.35%) were called active. This is one part of a sample in which actives are shown more often than they occur.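 The calls were made as follows: active = mean inhibition of replicates at least 50% and every single replicate also reaching 50%; inconclusive = mean inhibition at least 50% but some replicate falls below 50%; inactive = mean inhibition under 50%.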

molecular target: Histone-lysine N-methyltransferase EZH2 (Homo sapiens) (UniProt Q15910); test: EZH2/PRC2 methyltransferase inhibitors, primary screen, biochemical, DELFIA time-resolved fluorescence, single point (AID 651548); details: PRC2 H3K27 methylation, DELFIA TRF, 1 h; at 12.5 µM; hits give high values;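 also: dimethyl H3K27 on biotinylated H3 21-44 peptide detected by antibody; plate controls were median neutral control wells for no effect and median positive control wells for full effect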
Sequence (Q15910 whole entry, looked up): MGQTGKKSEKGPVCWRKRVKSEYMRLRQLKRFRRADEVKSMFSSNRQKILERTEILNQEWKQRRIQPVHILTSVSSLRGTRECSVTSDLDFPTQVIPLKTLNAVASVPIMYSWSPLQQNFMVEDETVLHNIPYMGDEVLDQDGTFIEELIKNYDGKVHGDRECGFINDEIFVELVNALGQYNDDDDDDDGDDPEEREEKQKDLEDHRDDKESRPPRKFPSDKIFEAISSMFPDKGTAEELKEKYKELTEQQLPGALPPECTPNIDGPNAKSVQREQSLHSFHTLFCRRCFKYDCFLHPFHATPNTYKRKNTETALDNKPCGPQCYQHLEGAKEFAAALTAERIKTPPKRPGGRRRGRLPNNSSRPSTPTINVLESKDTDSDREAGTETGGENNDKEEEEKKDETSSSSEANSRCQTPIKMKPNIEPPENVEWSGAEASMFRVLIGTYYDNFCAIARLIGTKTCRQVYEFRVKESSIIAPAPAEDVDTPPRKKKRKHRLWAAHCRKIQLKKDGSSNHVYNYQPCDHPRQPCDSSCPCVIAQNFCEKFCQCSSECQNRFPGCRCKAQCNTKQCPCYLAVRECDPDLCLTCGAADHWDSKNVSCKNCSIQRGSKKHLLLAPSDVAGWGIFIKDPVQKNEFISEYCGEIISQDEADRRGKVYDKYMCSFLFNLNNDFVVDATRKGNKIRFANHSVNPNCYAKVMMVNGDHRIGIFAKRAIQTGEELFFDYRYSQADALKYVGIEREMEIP

Row | Structure (SMILES) | inhibition
1 | C[C@@H]1O[C@@H](O[C@@H]2C=C3CC[C@@H]4C(C[C@@H](O)[C@]5(C)[C@@H](c6ccc(=O)oc6)CC[C@]45O)[C@@]3(C)CC2)[C@H](O)[C@H](O)[C@H]1O[C@@H]1O[C@H](CO)[C@@H](O)[C@H](O)[C@H]1O (stereo not given in full) | 75.9% (active)
2 | CCCCCCCCCCCCCC(=O)O[C@@H]1[C@@H](C)[C@@]2(O)[C@@H](C=C(CO)C[C@]3(O)C(=O)C(C)=C[C@@H]23)[C@@H]2C(C)(C)[C@]12OC(C)=O | -10.7% (inactive)
3 | CC(C)(Cc1c[nH]c2ccc(Cl)cc12)NCCOc1ccccc1OCC1CC1 | 3.93% (inactive)
4 | c1ccc(CCCCN2CCC(c3ccccc3)CC2)cc1 | 11.8% (inactive)
5 | c1ccc2c(c1)[I+]c1ccccc1-2 | -3.64% (inactive)
